Reference: PubChem BioAssay
Calls of active or inactive are those of the source. How the calls were made is not given here.

These compounds were tested against L-lactate dehydrogenase (Plasmodium falciparum (isolate CDC / Honduras)) (UniProt Q27743) (assay: PfLDH activity inhibition – cell lysate, 3D7 strain, counter-screen for P. falciparum growth inhibition project (AID 2304;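 further: 0% = vehicle and 100% = reference inhibitor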)). Conditions: P. falciparum 3D7 crude extract, LDH APAD/NBT absorbance; at 2 µM; hits give high values.
L-lactate dehydrogenase (Plasmodium falciparum (isolate CDC / Honduras)), sequence (Q27743 whole entry, looked up): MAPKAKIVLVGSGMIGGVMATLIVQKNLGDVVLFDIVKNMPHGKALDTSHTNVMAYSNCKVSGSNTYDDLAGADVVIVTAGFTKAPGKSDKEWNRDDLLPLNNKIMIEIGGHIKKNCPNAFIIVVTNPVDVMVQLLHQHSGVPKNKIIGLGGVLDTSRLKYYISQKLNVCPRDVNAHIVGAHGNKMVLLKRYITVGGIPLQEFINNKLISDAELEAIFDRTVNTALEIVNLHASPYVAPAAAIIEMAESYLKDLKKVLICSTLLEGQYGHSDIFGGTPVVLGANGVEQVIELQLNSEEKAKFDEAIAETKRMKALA
In the case of `CN1CCN(CCCN(Cc2ccc(-c3cccc(CNCc4ccc5c(c4)OCO5)c3)cc2)C(=O)NC2CCCCC2)CC1`, the inhibition is reported as 4% (inactive). `Cc1[nH]c(C)c(-c2ccc(CCc3ccc(F)cc3F)cc2)c(=O)c1Cl` was tested, and the inhibition was -4% (inactive). In the case of `Cc1cc(OCCCN2CCC(NS(=O)(=O)c3cccc(Br)c3)CC2)c2ccccc2n1`, the inhibition is reported as -2% (inactive). `CC(C)NCc1ccc(-c2cccc(NC(=O)c3cccc(C#N)c3)c2)cc1` was tested, and the inhibition was -6% (inactive). With `CC(C)C[C@H](NC(=O)c1cc2ccccc2s1)C(=O)N[C@H]1CCN(Cc2ccc(OCCN3CCNCC3)c3ccccc23)C1` the inhibition was 3% (inactive). For `COc1ccc(OCCCCON2C(N)=NC(N)=NC2(C)C)cc1`, the inhibition was 4% (inactive). `Cc1ccc(C(=O)Nc2ccc(Cl)c(N3CCN(CCc4ccccc4)CC3)c2)cc1` was tested, and the inhibition was -7% (inactive). With `Cc1ccc(C(C(=O)Nc2ccc(N3CCNCC3)c(Cl)c2)c2ccccc2)cc1` (stereo not given) the inhibition was -2% (inactive). With `COc1cc(CNCCCCCCNCc2cc(OC)cc3ccccc23)c2ccccc2c1` the inhibition was -5% (inactive). In the case of `COc1cc(C(=O)N2CC[C@@H](CCN3CCC4(CC3)CN(S(C)(=O)=O)c3ccccc34)C[C@H]2Cc2ccc(Cl)c(Cl)c2)cc(OC)c1OC`, the inhibition is reported as 4% (inactive). `Cc1ccc2c(NN=CC=Cc3ccccc3)cc(C)nc2c1` was tested, and the inhibition was 6% (inactive). For `OCCN1CCN(Cc2ccc(-c3ccc(-c4nc5ccc(C(F)(F)F)cc5[nH]4)s3)cc2)CC1`, the inhibition was -7% (inactive). `NC1=NC2(CCCCC2)N(OCCCOc2cccc3ccccc23)C(N)=N1` was tested, and the inhibition was -2% (inactive). For `Cc1cccc2[nH]c(-c3cccc(-c4ccc(NC(=O)Cc5ccon5)cc4)c3)nc12`, the inhibition was 2% (inactive). For `COc1ccc2nccc([C@@H](O)CN3CCC(NC(=O)c4cc5ccccc5[nH]4)CC3)c2c1`, the inhibition was -3% (inactive). With `O=C(NCCc1ccc(Cl)c(Cl)c1)C1CCCN(C(=O)c2ccc(O)c(-c3ccc(Cl)c(Cl)c3)c2)C1` (stereo not given) the inhibition was -3% (inactive). In the case of `CCCc1cc(Cc2cnc(N)nc2N)cc(CCC)c1OCCCCCC(=O)OCC`, the inhibition is reported as -1% (inactive). `CCCCc1ccc(-c2ccc(-c3c(C)[nH]c(C)c(Br)c3=O)cn2)cc1` was tested, and the inhibition was 1% (inactive). `Cc1cc(NN=Cc2ccccn2)c2cc(C(F)(F)F)ccc2n1` was tested, and the inhibition was -4% (inactive). For `O=C(Nc1ccsc1)Nc1cccc(-c2cccc(-c3nc4ccc(C(F)(F)F)cc4[nH]3)c2)c1`, the inhibition was -7% (inactive). With `COc1cc(NC(=O)C(c2ccc(Cl)cc2)C(C)C)cc(OC)c1` (stereo not given) the inhibition was -3% (inactive). For `CC(C)(C)C1CC(=O)C[C@@H]2C(=O)N(c3ccc(Br)cc3)C(=O)[C@H]12` (stereo not given in full), the inhibition was 1% (inactive). With `COc1ccc(O)c(C(=O)c2cc(C(=O)NC3CCCCC3)c(=O)n(C3CCCCC3)c2)c1` the inhibition was 3% (inactive). In the case of `COc1ccccc1NC(=O)Nc1ccc(-c2ccc(-c3nc4c(C)cccc4[nH]3)s2)cc1`, the inhibition is reported as 0% (inactive). With `COc1cc2c(C3CCN(CC4CCC(NC(=O)/C=C/c5ccc(Cl)c(Cl)c5)CC4)CC3)c[nH]c2cn1` (stereo not given) the inhibition was -5% (inactive). For `COCC(C)n1c(SCC(=O)Nc2cc(C(F)(F)F)ccc2Cl)nc2ccccc2c1=O` (stereo not given), the inhibition was 6% (inactive). `COc1ccc(-n2cc(CNCCCn3ccnc3)c(-c3cccc(F)c3)n2)cc1` was tested, and the inhibition was 0% (inactive). In the case of `COc1cc(Cc2cnc(N)nc2N)cc(OCCCCC2SC(=O)NC2=O)c1OC` (stereo not given), the inhibition is reported as 7% (inactive). For `COc1ccc2nccc([C@@H](O)CN3CCC(NCc4nc5cc(F)ccc5o4)CC3)c2c1`, the inhibition was -8% (inactive). In the case of `N=C(N)c1cc(Br)cc(NC(=O)Nc2cc(Br)cc(C(=N)N)c2)c1`, the inhibition is reported as -4% (inactive). In the case of `CS(=O)(=O)c1ccc(CNCc2ccc(-c3cccc(-c4nc5ccc(F)cc5[nH]4)c3)cc2)cc1`, the inhibition is reported as -5% (inactive). In the case of `CC(C)(C)c1ccc(NC(=O)c2cccc(CN3CCN(Cc4cccc(O)c4)CC3)c2)cc1`, the inhibition is reported as -2% (inactive). For `COc1cc(C(=O)NC2CCN(Cc3ccccc3)CC2)ccc1-c1cc2cc(Cl)c(Cl)cc2[nH]1`, the inhibition was 5% (inactive). With `COc1cc(NC(=O)c2sc(-c3ccc(Cl)cc3)cc2NC(=O)CN2CCCC2)ccc1OCCN1CCCC1` the inhibition was 3% (inactive). In the case of `O=[N+]([O-])c1ccc(Nc2nc(NN=Cc3ccc(-c4ccc([N+](=O)[O-])cc4)o3)nc(Nc3ccccc3)n2)cc1`, the inhibition is reported as -5% (inactive). In the case of `CN1CCN(CCCN(Cc2ccc(-c3cccc(CNC4CCCC4)c3)cc2)C(=O)/C=C/c2ccccc2)CC1`, the inhibition is reported as 4% (inactive). In the case of `CC(C)(C)c1ccc(CN2CCCCC(NC(=O)c3cc(-c4cccc(Cl)c4)cs3)C2)cc1` (stereo not given), the inhibition is reported as 1% (inactive). `O=C(NCc1cccc(F)c1)Nc1cccc(-c2ccc(-c3nc4ccc(F)cc4[nH]3)cc2)c1` was tested, and the inhibition was -3% (inactive). `CCCCCC(=O)N1CCOC(CCN2CCc3c(c4ccccc4n3C)C2)(c2ccc(Cl)c(Cl)c2)C1` (stereo not given) was tested, and the inhibition was 1% (inactive). For `CC(=O)Oc1c(C2CCN(CCCCNC(=O)c3ccc(NC(=O)c4ccc(Cl)cc4)cc3)CC2)ccc2ccccc12`, the inhibition was -6% (inactive).
